According to PubChem BioAssay (NCATS):
Records with an inconclusive call do not appear. Values without a mark were called inactive.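 The calls were made as follows: active = dose-dependent loss of cell ATP signal giving a full or clear fitted curve, ranked by lower potency value; inconclusive = weak partial curve or response only at the top dose; inactive = no loss of viability signal.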
Potency is read from the fitted curve at half-maximal effect.

Test: Cell Viability - Jurkat (AID 426);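 also: cells exposed to compound for 40 hours at 37 °C before ATP read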
Conditions: qHTS
In short: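 qHTS, 1536-well; Jurkat E6-1, 5000 cells/well, complete medium; cpd 40 hr, 37 °C; CellTiter-Glo 20 min RT; luminescence. AC50 by Hill fit.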
Compound `Brc1ccccc1` has a Potency of over 92 µM.
`CCOP(=S)(OCC)SCSC(C)(C)C` gave a Potency of over 92 µM.
Compound `C=C(C)C#N` has a Potency of over 92 µM.
For `CCSC(=O)Cl`, the Potency was over 92 µM.
Work on `Cc1cccc([N+](=O)[O-])c1` yielded a Potency of over 92 µM.
Work on `Nc1c(Cl)c(Cl)nc(C(=O)O)c1Cl` yielded a Potency of over 92 µM.
With `CC(C)(C)OOC(C)(C)C` the Potency was over 92 µM.
`C=C(C)C(=O)OCC1CO1` (configuration not stated) gave a Potency of over 92 µM.
With `Cc1ccc([N+](=O)[O-])cc1C` the Potency was over 92 µM.
`O=[N+]([O-])c1ccc(Cl)c(Cl)c1` gave a Potency of over 92 µM.
`C=CC(=C)C` gave a Potency of over 92 µM.
Work on `Cc1ccc2ccccc2c1` yielded a Potency of over 92 µM.
For `Nc1ccccc1Cl`, the Potency was over 92 µM.
In the case of `Clc1ccc2ccccc2c1`, the Potency is reported as over 92 µM.
Work on `[O-][Br+2]([O-])O` yielded a Potency of over 92 µM.
Work on `Clc1nc(Cl)nc(Nc2ccccc2Cl)n1` yielded a Potency of over 92 µM.
Compound `OCC1CO1` (configuration not stated) has a Potency of over 92 µM.
In the case of `C=CCOC(=O)c1ccccc1N`, the Potency is reported as over 92 µM.
For `C=CC(N)=O`, the Potency was over 92 µM.
For `CC(C)(c1ccccc1)c1ccc(O)cc1`, the Potency was over 92 µM.
`CCN(CC)c1ccccc1` gave a Potency of over 92 µM.
Compound `S=C=Nc1cccc2ccccc12` has a Potency of over 92 µM.
Compound `N#CCCCl` has a Potency of over 92 µM.
For `O=NN(CCO)CCO`, the Potency was over 92 µM.
`Cc1ccccc1N` gave a Potency of over 92 µM.
In the case of `C=CCOC(C)=O`, the Potency is reported as over 92 µM.
`CCCC(=O)Cl` gave a Potency of over 92 µM.
